Data: PubChem BioAssay (NCI)
About 79,000 compounds went through this panel and 15% of them were active in at least one assay; those are over-represented in the sample as a whole. No stated cut-off is given here; in the data, active means growth inhibition above about 70%; inactive means the rest.

Legend:
[1] = NCI Yeast Anticancer Drug Screen. Data for the rad50 strain (AID 155);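 further: 0% = growth of vehicle-only cultures of the same strain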; settings: S. cerevisiae rad50 strain growth inhibition; at 50.0 µM; hits give high values
In short: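 DNA repair mutant yeast, compound exposure, growth read-out; inhibition is taken relative to vehicle.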

[2] = NCI Yeast Anticancer Drug Screen. Data for the mec2-1 strain (AID 157); settings: S. cerevisiae mec2-1 strain, at 50.0 µM, hits give high values
In short: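 Using mec2-1 yeast: add compound, measure growth, express inhibition versus vehicle-treated cultures.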

[3] = NCI Yeast Anticancer Drug Screen. Data for the sgs1 mgt1 strain (AID 161);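 further: 0% = growth of cultures given vehicle only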; settings: S. cerevisiae sgs1 mgt1 strain, at 50.0 µM, hits give high values
In short: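 This yeast growth screen uses a strain with defined DNA-repair lesions; compound-treated growth is compared with vehicle-treated growth.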

[4] = NCI Yeast Anticancer Drug Screen. Data for the cln2 rad14 strain (AID 165);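 further: 0% = growth equal to vehicle treated cultures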; settings: S. cerevisiae cln2 rad14 strain, at 50.0 µM, hits give high values
In short: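 Yeast strain cln2 rad14, bearing defects in cell cycle control and DNA repair, serves as the test system; values reflect growth inhibition compared with vehicle.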

[5] = NCI Yeast Anticancer Drug Screen. Data for the bub3 strain (AID 167); settings: S. cerevisiae bub3 mutant strain, at 50.0 µM, hits give high values
In short: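 In this screen, a yeast mutant lacking normal mitotic checkpoint function is challenged with compound. Relative growth versus vehicle gives the inhibition value.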

[6] = NCI Yeast Anticancer Drug Screen. Data for the mlh1 rad18 strain (AID 175); settings: S. cerevisiae mlh1 rad18 strain growth inhibition; at 50.0 µM; hits give high values
In short: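 Steps: expose repair-defective yeast to compound; measure growth; express inhibition against vehicle-treated controls.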

Measured: growth inhibition

CCN(CC)S(=O)(=O)Nc1c(C)n(C)n(-c2ccccc2)c1=O
inactive: [1] -5.6% | [2] -17.2% | [3] -4.05% | [4] -3.7% | [5] -2% | [6] 14%

O=C(NNC(=O)C(F)(F)F)C(F)(F)F
inactive: [1] 0.55% | [2] -3.4% | [3] -5.1% | [4] -10% | [5] -12.8% | [6] -2%

CCCCCSc1nc2c([nH]1)c(=O)n(C)c(=S)n2C
inactive: [1] 14.5% | [2] -6.35% | [3] 1.95% | [4] -8.8% | [5] 0.6% | [6] -15.6%

Cc1cccc(N2CCN(S(C)(=O)=O)CC2)c1
inactive: [1] 16.6% | [2] 6.85% | [3] 0.3% | [4] 18.4% | [5] 6.75% | [6] 5%

CC(=O)Nc1ncc(Sc2ccc([N+](=O)[O-])cc2)s1
inactive: [1] -6.5% | [2] -30.9% | [3] -8.35% | [4] 15.3% | [5] -11.8% | [6] 5.65%

O=c1[nH]c2ccccc2c(=O)n2cccc12
inactive: [1] 10.4% | [2] 23.6% | [3] 7.8% | [4] -7.5% | [5] -5.75% | [6] 1.9%

O=C(O)c1ccc(N=NC2Sc3nc4ccccc4n3C2=O)cc1 (stereo not given)
inactive: [1] 16.7% | [2] -13.8% | [3] 15.7% | [4] -8.9% | [5] 11.2% | [6] 44.2%

Brc1ccc[n+](CCc2ccccc2)c1
inactive: [1] -2.7% | [2] 15.1% | [3] -6.7% | [4] 7.75% | [5] 5.7% | [6] 9.5%

Cn1c2c(F)cccc2c(=O)c2c(O)cc3c(c21)C=CC(C)(C)O3
inactive: [1] -24.6% | [2] -22.2% | [3] -27.4% | [4] -17.9% | [5] -18.6% | [6] -19.7%

C(=C\C1OCCO1)/c1ccccc1
inactive: [1] 14.4% | [2] 0.45% | [3] 7.25% | [4] -2.4% | [5] 18.1% | [6] -3%

C1CSCCSCCSCCSC1
inactive: [1] -8.05% | [2] -24.4% | [3] -13.7% | [4] -18.3% | [5] 31.9% | [6] -25.4%

COc1ccc2c(c1OC)C1NCCc3cc4c(cc3C1(OC)C2=O)OCO4 (stereo not given)
inactive: [1] 21.9% | [2] 2.35% | [3] 0.85% | [4] 0.5% | [5] 2% | [6] 8.55%

O=C1/C(=C/c2ccc3c(c2)CCC3)Cc2cc3c(cc21)CCC3
inactive: [1] -10% | [2] 11.7% | [3] -23.4% | [4] 21.4% | [5] -1.15% | [6] 4.75%

CCCCC(CC)C(O)CC(C)=O (stereo not given)
inactive: [1] 39.1% | [2] 16.9% | [3] 25% | [4] -8.75% | [5] 14.2% | [6] 21.1%

CC(=O)N(C)c1cccc2cccc(S(=O)(=O)O)c12
inactive: [1] -18.2% | [2] -19.1% | [3] -17.1% | [4] -59.2% | [5] -2.05% | [6] -15.3%

CCCCCCCCCCCCSCC(=O)O
inactive: [1] -16.8% | [2] 10.8% | [3] 14.2% | [4] -82.8% | [5] 39% | [6] -25.8%

CC(CNC(N)=O)(CNC(N)=O)c1ccccc1
inactive: [1] -4.75% | [2] -9.05% | [3] -11.8% | [4] -21.6% | [5] -0.45% | [6] -25.1%

COc1ccc(-c2oc3ccc(C)cc3c(=O)c2O)cc1
inactive: [1] 6.9% | [2] -8% | [3] -14.8% | [4] 14.8% | [5] -5.7% | [6] -26.8%

O=S(=O)(N/C(=C(\NS(=O)(=O)c1ccccc1)c1ccccc1)c1ccccc1)c1ccccc1
inactive: [1] 63.7% | [2] 6.15% | [3] 39% | [4] 18.3% | [5] 60.9% | [6] 61.2%

Cc1c(C#N)c2n(c1C)CCN2
inactive: [1] -14.3% | [2] -14.1% | [3] -9.2% | [4] -36% | [5] -5.65% | [6] -4.45%
